# PubChem BioAssay (Tox21)
# Where “and” joins values, the source holds several entries; their conditions need not be identical. Equal entries are not always repeated. Inconclusive results are not listed. Where a call stands in place of a potency, no number is given. Where a structure was tested more than once in an assay, its records may differ in their call. Calls of active or inactive are those of the source. Calls come from the whole dose curve; as a rule, active = well fitted cell-killing curve with a large enough effect in the repeat runs; inconclusive = weak or mixed curves, or effect the other way; inactive = flat fitted curve, though single readings scatter.
# Assay: qHTS assay to identify small molecule agonists of the androgen receptor (AR) signaling pathway in the presence of an antagonist - cell viability counter screen (AID 1259379); note: nearly all actives have a fitted effect of over 25% in size
# Settings: MDA-kb2 viability, CellTiter-Fluor, 16 h; series mostly up to 92.4 µM
# Text: National Center for Advancing Translational Sciences [NCATS]
# NIH Chemical Genomics Center [NCGC]
# U.S. Environmental Protection Agency [EPA]
# National Institutes of Environmental Health Sciences [NIEHS]
# National Toxicology Program [NTP]
# U.S. Food and Drug Administration [FDA]
# Androgen receptor (AR) is an important member of nuclear receptor family. Its signaling plays a critical role in AR-dependent prostate cancer and other androgen related diseases. Considerable attention has been given in the past decades to develop methods to study and screen for the environmental chemicals that have the potential to interfere with metabolic homeostasis, reproduction, developmental and behavioral functions. Therefore AR binding assay for screening against androgen agonists and antagonists can be used to identify potential endocrine disruptors.
# MDA-kb2 cells (from ATCC, deposited by Wilson et al.) are human breast carcinoma cells that were stably transfected with a luciferase reporter gene under control of the MMTV promoter that contains response elements for both androgen receptor (AR) and glucocorticoid receptor (GR). This particular screening for measuring luciferase reporter gene activity using MDA-kb2 cells against Tox21 10K library compounds is a confirmation study on agonist mode screening in the presence of AR-antagonist compound (Nilutamide) at 3.0uM final concentration. The cytotoxicity of the compounds was tested in parallel by measuring the cell viability using CellTiter-Fluor assay system (Promega, Madison, WI) in the same wells.
# Tox21 Assay Protocol Summary:
# MDA-kb2 cells (cells cultured without CO2) were dispensed at 3,000 cells/well in 4uL of culture medium into white wall/solid-bottom 1536-well plates (Corning Life Sciences, Corning, NY) using a Multidrop Combi (Thermo Fisher Scientific Inc., Waltham, MA) dispenser. The assay plates were incubated at 37C and 0% CO2 for 5hr. One uL of 3.0uM (final concentration) Nilutamide or assay buffer was added using two separate tips of Flying Reagent Dispenser (FRD, Aurora Discovery, San Diego, CA). Then 23nL of compounds dissolved in DMSO at 15 concentrations and positive controls were transferred to the assay plates using a Pintool station (Wako, San Diego, CA). The assay plates were incubated at 37C and 0% CO2 for 16 hr. After 15hr incubation at 37C, 1uL/well CellTiter-Fluor reagent (Promega Corporation) was added to each well of the assay plates using FRD. After 1hr incubation at 37C and 0% CO2, the fluorescence signal was measured using a ViewLux plate reader (PerkinElmer, Shelton, CT).
# Potency is the fitted concentration of half-maximal effect.
row,Compound,Potency
1,NC=O,inactive
2,O=C(c1ccc(OCCN2CCCCC2)cc1)c1c(-c2ccc(O)cc2)sc2cc(O)ccc12,61.2 µM (active) and 61.1 µM (active) and 26.6 µM (active)
3,COC(=O)CCC(=O)OC,inactive
4,COC(=O)Nc1nc2ccc(S(=O)c3ccccc3)cc2[nH]1 (stereo not given),inactive
5,CN1C(C(=O)Nc2ccccn2)=C(O)c2ccccc2S1(=O)=O,inactive
6,CC(C(=O)O)c1cccc(C(=O)c2ccccc2)c1 (stereo not given),inactive
7,COc1ccc(OC)c(C(O)CNC(=O)CN)c1 (stereo not given),inactive
8,CC1=CCC(C(C)(C)O)CC1 (stereo not given),inactive
9,CC(C)CC(C)(O)C#CC(C)(O)CC(C)C (stereo not given),inactive
10,O=C(OCc1ccccc1)c1ccccc1O,inactive
11,Nc1ncnc2nc[nH]c12,inactive
12,CC(=O)CC/C=C(\C)CCC=C(C)C,inactive
13,Cc1cccc([N+](=O)[O-])c1C,inactive
14,CCCC(=O)O,inactive
15,CCCCC/C=C/C=C/C=O,68 µM (active) and inactive
16,CC(CCC(=O)O)(c1ccc(O)cc1)c1ccc(O)cc1,inactive
17,OC(CCl)CCl,inactive
18,O=C1OC2(c3cc(Br)c(O)c(Br)c3Oc3c2cc(Br)c(O)c3Br)c2c(Cl)c(Cl)c(Cl)c(Cl)c21,21.7 µM (active) and 16.6 µM (active)
19,CC(C)OC(=O)C(C)(C)Oc1ccc(C(=O)c2ccc(Cl)cc2)cc1,inactive
20,OC1CCCCCCCCCCC1,inactive

row,Compound,Potency
1,Nc1ccc(S(=O)(=O)Nc2cnc3ccccc3n2)cc1,inactive
2,CCOC(=O)C(C#N)=C(c1ccccc1)c1ccccc1,inactive
3,c1ccc(Nc2ccccc2)cc1,43.2 µM (active) and inactive
4,c1ccc2cc(Nc3ccc(Nc4ccc5ccccc5c4)cc3)ccc2c1,inactive
5,C[C@]12CC[C@H]3[C@@H](CCC4=CC(=O)CC[C@@]43C)[C@@H]1CC[C@@H]2C(=O)CO,inactive
6,CCCCC(CC)COC(=O)c1ccc(N(C)C)cc1 (stereo not given),inactive
7,O=C(O)c1ccccc1Nc1cccc(C(F)(F)F)c1,inactive
8,CCC(C)OC(=O)c1ccc(O)cc1 (stereo not given),inactive
9,c1ccc2c(c1)Oc1ccccc1S2,inactive
10,Cn1cnc([N+](=O)[O-])c1Sc1ncnc2nc[nH]c12,inactive
11,c1ccc2sc(SSN3CCOCC3)nc2c1,inactive
12,CNCCCC12CCC(c3ccccc31)c1ccccc12,54.5 µM (active)
13,CCCCOCCOCCOCCO,inactive
14,CN(C)CCC=C1c2ccccc2CCc2ccccc21,inactive
15,OCCO,inactive
16,S=C(NC1CCCCC1)NC1CCCCC1,inactive
17,CC(C)=CCCC(C)CCO (stereo not given),inactive
18,Clc1nc(Cl)c(Cl)c(Cl)c1Cl,61.4 µM (active)
19,Cc1ncc[nH]1,inactive
20,Cc1cccc(C(=O)O)c1,inactive
